From PubChem BioAssay AID2589 (National Center for Advancing Translational Sciences (NCATS), 2010)
The source made the active and inactive calls. Calls come from the whole dose curve; as a rule, active = well fitted curve in the direction sought with a large enough effect; inactive = no such curve, though single readings can be large or run the other way.

target: Lysosomal acid glucosylceramidase (Homo sapiens) (UniProt P04062); experiment: qHTS Assay for Inhibitors and Activators of N370S glucocerebrosidase as a Potential Chaperone Treatment of Gaucher Disease: Chaperone Activity in Non-Gauche Fibroblasts After Multi-day Incubation with Compound; details: Wild-type fibroblasts, GC immunofluorescence, 5-day incubation
Sequence (P04062 whole entry, looked up): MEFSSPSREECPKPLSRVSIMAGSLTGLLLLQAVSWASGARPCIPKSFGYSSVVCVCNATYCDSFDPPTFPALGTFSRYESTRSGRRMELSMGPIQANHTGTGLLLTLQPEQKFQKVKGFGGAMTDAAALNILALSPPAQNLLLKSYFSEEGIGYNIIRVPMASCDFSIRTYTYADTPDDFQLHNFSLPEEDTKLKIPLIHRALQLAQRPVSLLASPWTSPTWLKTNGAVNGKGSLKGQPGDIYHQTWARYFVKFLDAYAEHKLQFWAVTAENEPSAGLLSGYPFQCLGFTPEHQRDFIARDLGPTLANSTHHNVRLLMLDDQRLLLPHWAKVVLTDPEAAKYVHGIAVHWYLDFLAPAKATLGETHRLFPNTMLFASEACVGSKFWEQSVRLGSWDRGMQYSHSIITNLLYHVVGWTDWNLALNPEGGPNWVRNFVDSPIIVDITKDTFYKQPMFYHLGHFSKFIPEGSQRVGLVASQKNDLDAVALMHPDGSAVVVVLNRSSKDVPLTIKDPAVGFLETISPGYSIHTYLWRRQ
Description: NIH Chemical Genomics Center [NCGC] NIH Molecular Libraries Probe Production Centers Network [MLPCN] MLPCN Grant: MH086442-01 Assay Submitter (PI): Wei Zheng Glucocerebrosidase (GC) catalyzes the hydrolysis of beta-glucocerebroside to glucose and ceramide in lysosomes. Mutations in the glucocerebrosidase gene result in Gaucher disease, an autosomal recessive lysosomal storage disorder. Many of the mutations encountered in patients with Gaucher disease are missense alterations that may cause misfolding, decreased stability and/or mistrafficking of this lysosomal protein. […] These inhibitors include iminosugar analogs and three non-iminosugar inhibitors identified from a previous HTS of 62,000 compounds with the wild type recombinant enzyme. However, the enhancement of enzyme activity by the chaperone action of an enzyme inhibitor must be balanced against the direct inhibition of the enzyme. An enzyme activator could also function as a chaperone by binding to the enzyme and helping to correct its misfolding and mistrafficking. […] This assay attempts to quantitate translocated glucocerebrosidase protein in patient-derived fibroblasts following extended compound incubation. […]
NCGC Assay Protocol Summary: 1. […] Visualized using a fluorescence microscope and the intensity of fluorescence in the selected areas were calculated. […]

Row | SMILES | Potency
1 | S=C(NCCCc1cnc[nH]1)NCCCN(Cc1ccc(Cl)c(Cl)c1)c1ccc(Br)cn1 | 0.708 µM (active)
2 | O=S(=O)(c1ccc2ccccc2c1)N1CCN(c2nc(-c3cccs3)nc3ccccc23)CC1 | 1.26 µM (active)
